The nature of experiment [1]: Quantitative High-Throughput drug screen in 47 multiple myeloma cell lines against the NCATS MIPE library collection: OCIMY7_PLB cell viability assay (AID 1918987). Also: nearly all actives have a fitted effect of over 65% in size. The conditions noted are these: OCI-MY7 myeloma viability, CellTiter-Glo ATP, 48 h; viability (% of DMSO): at 45.8 µM (top of the series). The method in brief:
(§1)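 Readout: median RLU from CellTiter-Glo after 5 min at room temperature. Preceding step was 48 h drug treatment of 500 cells/well at 37 °C, 5% CO2, with DMSO-only and media-only control wells.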

The nature of experiment [2]: Quantitative High-Throughput drug screen in 47 multiple myeloma cell lines against the NCATS MIPE library collection: OCIMY5_PLB cell viability assay (AID 1918988). Also: nearly all actives have a fitted effect of over 65% in size. The procedure, abridged: as §1
Experiment [3] can be described thus: Quantitative High-Throughput drug screen in 47 multiple myeloma cell lines against the NCATS MIPE library collection: XG1_PLB cell viability assay (AID 1919866). Also: nearly all actives have a fitted effect of over 35% in size. The method in brief:
as §1

The nature of experiment [4]: Quantitative High-Throughput drug screen in 47 multiple myeloma cell lines against the NCATS MIPE library collection: VP6_DJ cell viability assay (AID 1919867). Also: nearly all actives have a fitted effect of over 40% in size.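 As to viability (% of DMSO): 100% = DMSO-only wells and 0% = wells with media alone.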 The procedure, abridged: as §1
A short description of experiment [5]: Quantitative High-Throughput drug screen in 47 multiple myeloma cell lines against the NCATS MIPE library collection: SKMM1_PLB cell viability assay (AID 1919863). Also: nearly all actives have a fitted effect of over 35% in size. Conditions: SKMM1 myeloma viability, CellTiter-Glo ATP, 48 h; viability: hits give low values. The method in brief:
as §1

The nature of experiment [6]: Quantitative High-Throughput drug screen in 47 multiple myeloma cell lines against the NCATS MIPE library collection: XG6_PLB cell viability assay (AID 1919865). Also: nearly all actives have a fitted effect of over 40% in size. The method in brief:
as §1

The nature of experiment [7]: Quantitative High-Throughput drug screen in 47 multiple myeloma cell lines against the NCATS MIPE library collection: UTMC2_PLB cell viability assay (AID 1919868). Also: nearly all actives have a fitted effect of over 55% in size.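 As to viability (% of DMSO control): 100% = DMSO-only wells and 0% = media-only wells without cells.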 Conditions: CellTiter-Glo ATP luminescence, 48 h; viability (% of DMSO control): at 45.8 µM (top of the series). The method in brief:
as §1

The nature of experiment [8]: Quantitative High-Throughput drug screen in 47 multiple myeloma cell lines against the NCATS MIPE library collection: PE2_PLB cell viability assay (AID 1919869). Also: nearly all actives have a fitted effect of over 35% in size. The method in brief:
as §1

Experiment [9] is described as follows: Quantitative High-Throughput drug screen in 47 multiple myeloma cell lines against the NCATS MIPE library collection: OPM1_PLB cell viability assay (AID 1918989). Also: nearly all actives have a fitted effect of over 40% in size. The method in brief:
as §1

Experiment [10] is described as follows: Quantitative High-Throughput drug screen in 47 multiple myeloma cell lines against the NCATS MIPE library collection: U266_ATCC cell viability assay (AID 1919864). Also: nearly all actives have a fitted effect of over 35% in size.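 As to viability (% of DMSO control): 0% = media-only wells without cells and 100% = DMSO-only wells.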 The method in brief:
as §1

Results filed as inconclusive are left out. Values without a mark were called inactive. Activity calls are given as the source filed them. Calls follow the shape of the dose curve; as a rule, active = well fitted cell-killing curve with a large enough effect; inconclusive = small, poorly fitted or top-dose-only effect, or effect the other way; inactive = no such curve, though single readings can be large or run the other way.
Potency is read from the fitted curve at half-maximal effect.

For `Cc1ccc(/C=N/NC(=O)c2ccccc2Oc2ccccc2)o1`, the Potency in experiment [1] was 16.6 µM (active); in [2], 16.6 µM (active); in [3], 11.8 µM (active). Besides, the Potency entry in experiment [4] was “inactive”.

For the compound `O=c1cc(CN2CCOCC2)occ1OCCCCCSc1ccnc2cc(C(F)(F)F)ccc12`, the Potency in experiment [1] was 11.8 µM (active); in experiment [2], 16.6 µM (active); in experiment [6], 3.32 µM (active); in [3] it was 11.8 µM (active); in [4], 7.43 µM (active); in [7], 9.35 µM (active). Also, in experiment [8], the Potency was 7.43 µM (active). The viability in experiment [5] is 111%.

Regarding `CC=C(C)C(=O)O[C@H]1C(C)=C[C@]23C(=O)[C@@H](C=C(CO)[C@@H](O)[C@]12O)[C@H]1[C@@H](C[C@H]3C)C1(C)C`, the Potency is 14.8 µM (active) in experiment [1]; 4.18 µM (active) in experiment [9]; 0.0059 µM (active) in experiment [5]; 3.72 µM (active) in experiment [6]; 26.4 µM (active) in experiment [4].

`O=C1NC(=O)C(=Cc2ccc(-c3ccc(F)cc3)o2)S1`: the Potency in experiment [1] was 20.9 µM (active); in experiment [6], 18.7 µM (active); in experiment [4], 14.8 µM (active); in [8], 8.33 µM (active). Besides, the Potency entry in [10] and in experiment [7] was “inactive” throughout.

With `CC=CCC=CCCC(=O)[C@H]1O[C@@H]1C(N)=O`, the Potency was 14.8 µM (active) in [1]; 14.8 µM (active) in experiment [2]; 18.7 µM (active) in experiment [5]; 20.9 µM (active) in experiment [3]; 23.5 µM (active) in experiment [4]; 23.5 µM (active) in [8].

In the case of `COc1ccc(-c2coc3cc(O)ccc3c2=O)cc1`, the Potency result in [1], in [9], in [10], in experiment [6], in experiment [3] and in experiment [4] was “inactive” in each case. Also, in experiment [8], the Potency entry was “inactive”.

For the compound `COc1ncc(-c2ccc3nccc(-c4ccnnc4)c3c2)cc1NS(=O)(=O)c1ccc(F)cc1F`, the Potency in experiment [1] is 0.166 µM (active); in experiment [2], 1.48 µM (active); in [5], 0.0118 µM (active); in experiment [6], 0.0187 µM (active).

For `N#CC(=C(N)Sc1ccccc1N)C(C#N)=C(N)Sc1ccccc1N`, the Potency in experiment [1] is 0.662 µM (active); in experiment [9] it was 20.9 µM (active); in experiment [5], 1.32 µM (active); in [10], 5.26 µM (active); in [6] it was 14.8 µM (active); in [3], 9.35 µM (active). Moreover, the Potency in experiment [4] is 20.9 µM (active); in experiment [7], 8.33 µM (active); in experiment [8], 18.7 µM (active).

With `CC[C@@H]1C=C(C)C[C@H](C)C[C@H](OC)[C@H]2O[C@@](O)(C(=O)C(=O)N3CCCC[C@@H]3C(=O)O[C@H](C(C)=C[C@@H]3CC[C@H](Cl)[C@H](OC)C3)[C@H](C)[C@@H](O)CC1=O)[C@H](C)C[C@H]2OC`, the Potency in [1] was 10.5 µM (active); in [2], 16.6 µM (active); in experiment [3], 14.8 µM (active); in experiment [8], 20.9 µM (active).

Take `Nc1ncnc2c1ncn2[C@@H]1O[C@H](CO)C[C@@H]1O`: the Potency result in experiment [1], in [9], in experiment [6], in experiment [3] and in [8] was “inactive” throughout. In [5], the Potency was 18.7 µM (active).

On to `CC(C)(C)Cn1c(N)nc2ccc(-c3[nH]c(C(C)(C)C)nc3-c3ccc(F)cc3)nc21`, for which the Potency was 18.7 µM (active) in experiment [1]; 16.6 µM (active) in experiment [2]; 20.9 µM (active) in experiment [9]; 14.8 µM (active) in experiment [6]; 16.6 µM (active) in experiment [4]; 20.9 µM (active) in experiment [8].

Take `O=C(NOCC(O)CO)c1cc(Br)c(F)c(F)c1Nc1ccc(I)cc1F` (centres undefined): the Potency in experiment [1] was 0.0166 µM (active); in experiment [6], 2.35 µM (active). Further, the Potency result in experiment [10] is “inactive”.

In the case of `CC(=NNC(=S)N1CCC1)c1ccccn1`, the Potency entry in [1], in [7] and in [8] was “inactive” throughout. Also, the Potency in experiment [9] is 0.0037 µM (active); in experiment [5], 0.0059 µM (active).

`CC[C@]1(O)C[C@@H]2CN(CCc3c([nH]c4ccccc34)[C@@](C(=O)OC)(c3cc4c(cc3OC)N(C=O)[C@@H]3C45CCN4CC=C[C@](CC)([C@H]45)[C@@H](OC(C)=O)[C@]3(O)C(=O)OC)C2)C1` (some centres undefined): the Potency is 9.35 µM (active) in [1]; 20.9 µM (active) in experiment [2]; 20.9 µM (active) in experiment [5]; 23.5 µM (active) in experiment [10]; 16.6 µM (active) in [8].

In the case of `CCNc1cc(NC2CCC(O)CC2)nc(Nc2ccc3c(ccn3Cc3ccccc3)c2)n1` (centres undefined), the Potency in experiment [1] is 16.6 µM (active); in experiment [9], 29.6 µM (active); in experiment [5], 18.7 µM (active); in experiment [6] it was 20.9 µM (active); in experiment [3], 23.5 µM (active); in experiment [4] it was 23.5 µM (active). In addition, the Potency in [7] was 37.2 µM (active); in experiment [8] it was 23.5 µM (active).

Take `NC(=O)c1cccc(-c2cc(Nc3ccc(OC(F)(F)F)cc3)ncn2)c1`: the Potency was 13.2 µM (active) in experiment [1]; 18.7 µM (active) in experiment [9]; 16.6 µM (active) in [6]; 14.8 µM (active) in [4]; 18.7 µM (active) in [8].

With `COc1cc2c(cc1OC)CN(CCc1ccc(NC(=O)c3cc(OC)c(OC)cc3NC(=O)c3cnc4ccccc4c3)cc1)CC2`, the Potency in experiment [1] is 6.62 µM (active); in experiment [9], 14.8 µM (active); in experiment [10], 5.26 µM (active); in [3], 20.9 µM (active); in [8], 26.4 µM (active). Also, in [5], the viability is 118%.

`CCCCCN(C)CCC(O)(P(=O)(O)O)P(=O)(O)O`: the Potency entry in [1], in experiment [9], in experiment [6], in experiment [3] and in [8] was “inactive” throughout.

On to `Nc1ncnc2c1nc(Cl)n2[C@@H]1O[C@H](CO)[C@@H](O)[C@@H]1O`, for which the Potency was 10.5 µM (active) in [1]; 0.418 µM (active) in experiment [2]; 14.8 µM (active) in experiment [5]; 14.8 µM (active) in [10]; 16.6 µM (active) in experiment [3]; 1.32 µM (active) in experiment [4]. The Potency in experiment [8] is 0.235 µM (active).

In the case of `CO[C@H]1C[C@@H]2CC[C@@H](C)[C@@](O)(O2)C(=O)C(=O)N2CCCC[C@@H]2C(=O)O[C@H]([C@H](C)C[C@@H]2CC[C@H](OP(C)(C)=O)[C@H](OC)C2)CC(=O)[C@H](C)C=C(C)[C@@H](O)[C@@H](OC)C(=O)[C@H](C)C[C@H](C)C=CC=CC=C1C`, the Potency in experiment [1] was 14.8 µM (active). In experiment [5], the viability is 83.3%. Besides, the Potency result in experiment [10], in [3] and in experiment [7] was “inactive” in each case.
